Reference: PubChem BioAssay (NCI)
The panel holds about 79,000 compounds, 15% with a hit somewhere; the sample as a whole holds those more often. Activity calls are given as the source filed them. No stated cut-off is given here; in the data, active means growth inhibition above about 70%; inactive means the rest.

Columns and labels:
[1] = NCI Yeast Anticancer Drug Screen. Data for the rad52 strain (AID 147);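 further: 0% = growth of vehicle-treated control cultures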; conditions: S. cerevisiae rad52 mutant growth inhibition, active compounds read high
Method in brief: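 Screen used a yeast mutant impaired in DNA repair. After compound exposure, growth was measured. Values reflect inhibition compared with vehicle-treated cells.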

[2] = NCI Yeast Anticancer Drug Screen. Data for the wt1 strain (AID 149);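 further: 0% = growth of vehicle-treated wt1 cultures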; conditions: S. cerevisiae wt1 strain (SPY 50644) growth inhibition, active compounds read high
Method in brief: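 Vehicle-normalised growth inhibition; strain wt1; compound exposure.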

[3] = NCI Yeast Anticancer Drug Screen. Data for the rad50 strain (AID 155);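 further: 0% = growth of vehicle-only cultures of the same strain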; conditions: S. cerevisiae rad50 strain growth inhibition, active compounds read high
Method in brief: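 A DNA repair-deficient yeast mutant serves as the test organism; compound-induced growth inhibition is calculated against vehicle-treated cells.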

[4] = NCI Yeast Anticancer Drug Screen. Data for the mec2-1 strain (AID 157); conditions: S. cerevisiae mec2-1 strain, active compounds read high
Method in brief: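 Readout is yeast growth inhibition, normalised to vehicle-treated controls, in the mec2-1 strain exposed to compound.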

[5] = NCI Yeast Anticancer Drug Screen. Data for the rad14 strain (AID 159);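 further: 0% = growth of vehicle-treated control cultures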; conditions: S. cerevisiae rad14 strain growth inhibition, active compounds read high
Method in brief: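 Vehicle-treated cultures served as the baseline for growth inhibition of a DNA repair-mutant yeast strain exposed to each compound.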

[6] = NCI Yeast Anticancer Drug Screen. Data for the sgs1 mgt1 strain (AID 161);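 further: 0% = growth of cultures given vehicle only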; conditions: S. cerevisiae sgs1 mgt1 strain, active compounds read high
Method in brief: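 Percent growth inhibition was derived by comparing compound-exposed mutant yeast with vehicle-exposed cultures. The strain carries alterations in DNA damage repair.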

[7] = NCI Yeast Anticancer Drug Screen. Data for the CLN2oe strain (AID 163);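 further: 0% = growth of vehicle-only control cultures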; conditions: S. cerevisiae CLN2oe strain, active compounds read high
Method in brief: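 Values reflect how much compound exposure reduced yeast growth, referenced to vehicle-exposed cells. Assay organism is a strain with a defined genetic change affecting cell-cycle control.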

[8] = NCI Yeast Anticancer Drug Screen. Data for the cln2 rad14 strain (AID 165);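 further: 0% = growth equal to vehicle treated cultures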; conditions: S. cerevisiae cln2 rad14 strain, active compounds read high
Method in brief: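 Relative to vehicle controls, growth inhibition of compound-treated cln2 rad14 yeast was recorded.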

[9] = NCI Yeast Anticancer Drug Screen. Data for the bub3 strain (AID 167); conditions: S. cerevisiae bub3 mutant strain, active compounds read high
Method in brief: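 Inhibition values come from growth of compound-treated mutant yeast normalised to vehicle-treated controls.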

[10] = NCI Yeast Anticancer Drug Screen. Data for the wt2 strain (AID 169);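 further: 0% = growth of vehicle-treated yeast cultures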; conditions: S. cerevisiae wt2 strain growth inhibition, active compounds read high
Method in brief: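 Values express reduction in yeast growth under compound treatment, referenced to vehicle-treated cells.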

[11] = NCI Yeast Anticancer Drug Screen. Data for the mlh1 strain (AID 171);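 further: 0% = growth of vehicle-treated control cultures of the same strain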; conditions: S. cerevisiae mlh1 strain growth inhibition, active compounds read high
Method in brief: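 Steps: expose the defined-mutant yeast strain to compound; expose a parallel culture to vehicle; measure growth; express compound effect as inhibition relative to the vehicle culture.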

[12] = NCI Yeast Anticancer Drug Screen. Data for the sgs1 strain (AID 173);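 further: 0% = growth of vehicle-only control cultures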; conditions: S. cerevisiae sgs1 mutant, active compounds read high
Method in brief: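 Treat defined-mutant yeast with compound; measure growth; calculate inhibition relative to vehicle-treated cells.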

[13] = NCI Yeast Anticancer Drug Screen. Data for the mlh1 rad18 strain (AID 175); conditions: S. cerevisiae mlh1 rad18 strain growth inhibition, active compounds read high
Method in brief: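 Test agents were incubated with a yeast strain of defined genotype (DNA damage repair defect). Inhibition of growth was derived by comparison with vehicle-exposed cultures.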

[14] = NCI Yeast Anticancer Drug Screen. Data for the rad18 strain (AID 177); conditions: S. cerevisiae rad18 mutant growth inhibition, active compounds read high
Method in brief: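 A genetically defined yeast mutant impaired in DNA damage repair was treated with test compounds, then its growth was measured against cultures receiving vehicle alone.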

[15] = NCI Yeast Anticancer Drug Screen. Data for the rad50EPP+ strain (AID 151);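 further: 0% = growth of vehicle-treated control cultures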; conditions: S. cerevisiae rad50 mutant strain, active compounds read high
Method in brief: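 Exposing the rad50EPP+ strain to each compound, growth was compared with vehicle-only cultures to give inhibition.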

[16] = at 5.0 µM (retest, dose inferred, filed as 0.5)
[17] = at 50.0 µM (retest, dose inferred, filed as 5.0)

Measured: growth inhibition

COCCCN(Cc1cc(OC)c(OC)c(OC)c1)C(=S)Nc1cccc(Cl)c1
inactive: [1]; at 1.2 µM 20% | [1]; at 3.7 µM 12% | [1]; at 11.0 µM 7% | [1]; at 33.0 µM 23% | [1]; at 100.0 µM 46% | [2]; at 1.2 µM 15% | [2]; at 3.7 µM 12% | [2]; at 11.0 µM 9% | [2]; at 33.0 µM 15% | [2]; at 100.0 µM 24% | [3]; at 1.2 µM -24% | [3]; at 3.7 µM -13% | [3]; [16] 43% | [3]; at 11.0 µM -14% | [3]; at 33.0 µM -8% | [3]; [17] 69% | [3]; at 50.0 µM 22.7% | [3]; at 100.0 µM 40% | [4]; at 1.2 µM -12% | [4]; at 3.7 µM 4% | [4]; [16] 51% | [4]; at 11.0 µM -19% | [4]; at 33.0 µM -18% | [4]; [17] 56% | [4]; at 50.0 µM -9.3% | [4]; at 100.0 µM 20% | [5]; at 1.2 µM -28% | [5]; at 3.7 µM -7% | [5]; at 11.0 µM -32% | [5]; at 33.0 µM -32% | [5]; at 100.0 µM 15% | [6]; [16] -32% | [6]; [17] 4% | [6]; at 50.0 µM 24.4% | [7]; at 1.2 µM 0% | [7]; at 3.7 µM -9% | [7]; at 11.0 µM -30% | [7]; at 33.0 µM -26% | [7]; at 100.0 µM 1% | [8]; [16] 41% | [8]; [17] 46% | [8]; at 50.0 µM 17.4% | [9]; at 1.2 µM -3% | [9]; at 3.7 µM 0% | [9]; [16] 5% | [9]; at 11.0 µM -2% | [9]; at 33.0 µM 30% | [10]; at 1.2 µM 5% | [10]; at 3.7 µM -3% | [10]; at 11.0 µM -9% | [10]; at 33.0 µM 14% | [10]; at 100.0 µM 43% | [11]; at 1.2 µM 0% | [11]; at 3.7 µM -19% | [11]; at 11.0 µM -38% | [11]; at 33.0 µM -30% | [11]; at 100.0 µM 31% | [12]; at 1.2 µM -20% | [12]; at 3.7 µM -22% | [12]; at 11.0 µM -21% | [12]; at 33.0 µM -16% | [12]; at 100.0 µM 36% | [13]; [16] 46% | [13]; [17] 67% | [13]; at 50.0 µM 19.2% | [14]; at 1.2 µM -17% | [14]; at 3.7 µM -25% | [14]; at 11.0 µM -17% | [14]; at 33.0 µM -15% | [14]; at 100.0 µM 27%
active: [9]; [17] 79% | [9]; at 50.0 µM 72.2% | [9]; at 100.0 µM 72%

CCOC(=O)C1=C(C)NC(C)=C(C(=O)OCC)C1c1ccc(C)cc1
inactive: [1]; at 1.2 µM 27% | [1]; at 3.7 µM 43% | [1]; at 11.0 µM 64% | [2]; at 1.2 µM 28% | [2]; at 3.7 µM 19% | [2]; at 11.0 µM 57% | [15]; at 1.2 µM -21% | [15]; at 3.7 µM -27% | [15]; at 11.0 µM -25% | [15]; at 33.0 µM -13% | [15]; at 100.0 µM 27% | [3]; at 1.2 µM 30% | [3]; at 3.7 µM 31% | [3]; [16] -24% | [3]; at 11.0 µM 59% | [3]; [17] 21% | [5]; at 1.2 µM 17% | [5]; at 3.7 µM 14% | [5]; at 11.0 µM 69% | [6]; [16] -20% | [7]; at 1.2 µM 26% | [7]; at 3.7 µM 13% | [7]; at 11.0 µM 33% | [8]; [16] -31% | [8]; [17] 29% | [9]; at 1.2 µM 61% | [9]; [16] -13% | [10]; at 1.2 µM 5% | [10]; at 3.7 µM 7% | [10]; at 11.0 µM 53% | [11]; at 1.2 µM 8% | [11]; at 3.7 µM 9% | [11]; at 11.0 µM 55% | [12]; at 1.2 µM 15% | [12]; at 3.7 µM 21% | [12]; at 11.0 µM 66% | [13]; [16] -37% | [14]; at 1.2 µM -2% | [14]; at 3.7 µM -2% | [14]; at 11.0 µM 20%
active: [1]; at 33.0 µM 97% | [1]; at 100.0 µM 95% | [2]; at 33.0 µM 97% | [2]; at 100.0 µM 96% | [3]; at 33.0 µM 96% | [3]; at 50.0 µM 88.7% | [3]; at 100.0 µM 96% | [5]; at 33.0 µM 96% | [5]; at 100.0 µM 93% | [6]; [17] 75% | [6]; at 50.0 µM 91.8% | [7]; at 33.0 µM 96% | [7]; at 100.0 µM 95% | [8]; at 50.0 µM 90% | [9]; at 3.7 µM 78% | [9]; at 11.0 µM 91% | [9]; at 33.0 µM 97% | [9]; [17] 90% | [9]; at 50.0 µM 91.3% | [9]; at 100.0 µM 95% | [10]; at 33.0 µM 96% | [10]; at 100.0 µM 96% | [11]; at 33.0 µM 96% | [11]; at 100.0 µM 95% | [12]; at 33.0 µM 98% | [12]; at 100.0 µM 96% | [13]; [17] 79% | [13]; at 50.0 µM 90.2% | [14]; at 33.0 µM 96% | [14]; at 100.0 µM 96%
